Settings in all cases: concentration: 10 µM; 24 h
In experiment [1] the test system is HCC1569. Description: cell number relative to DMSO (% of DMSO); higher = more cells (less growth inhibition / toxicity). Put shortly:
(§1)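 Compounds were applied at 10 µM for 24 h at 37 °C, in triplicate, to HCC1569 and TDF cells. The cells were then fixed and stained for H1.0, and nuclei were counterstained with DAPI. Nuclear H1.0 intensity or cell number is reported relative to the plate control as a percent, taking the median of replicates. Smoothing for positional effects was applied to HCC1569 values only.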

The subject of experiment [2] is TDF. The description is as above. The method, boiled down:
as §1

The subject of experiment [3] is TDF. Description: H1.0 immunofluorescence intensity relative to DMSO (% of DMSO); higher = stronger H1.0 induction, active = 120 or more. Put shortly: as §1
In experiment [4] the test system is HCC1569. Description: H1.0 immunofluorescence intensity relative to DMSO (% of DMSO); higher = stronger H1.0 induction, active = 140 or more. The method, boiled down: as §1
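For H1.0 immunofluorescence intensity relative to DMSO in this document: TDF is a line of transformed human dermal fibroblasts of mesenchymal origin.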
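For cell number relative to DMSO in this document: TDF denotes transformed human dermal fibroblasts of mesenchymal origin.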

Take `Cn1c(=O)c(-c2c(Cl)cccc2Cl)cc2cnc(Nc3cccc(C(=O)O)c3)nc21`: the cell number in experiment [1] came out at 69.7; in experiment [2], 111. In addition, the H1.0 immunofluorescence intensity is 95.7 (inactive) in experiment [3] and 156 (active) in experiment [4].

In the case of `Cc1nc(N)sc1-c1ccnc(Nc2ccc(N3CCOCC3)cc2)n1`, the cell number was 62.2 in experiment [1] and 42.5 in experiment [2]. For the same compound, the figures for the H1.0 immunofluorescence intensity in experiment [3] and in experiment [4] were 105 (inactive) and 99.1 (inactive), respectively.

Turning to `O=c1[nH]ccc2c(O)cccc12` [1,5-Isoquinolinediol], the results for the cell number in experiment [1] and in experiment [2] were 100 and 97.2, respectively. Also, the H1.0 immunofluorescence intensity in experiment [3] was 87.9 (inactive); in experiment [4] it was 91.6 (inactive).

Turning to `CC(=O)OC1(C(C)=O)CCC2C3C=C(C)C4=CC(=O)CCC4(C)C3CCC21C` (configuration not stated) [Megestrol Acetate], the cell number in experiment [1] was 106; in experiment [2], 96.9. The figures for the H1.0 immunofluorescence intensity in experiment [3] and in experiment [4] were 98.9 (inactive) and 104 (inactive), respectively.

Consider `N#CC(=C(N)Sc1ccc(N)cc1)c1ccccc1C(F)(F)F`, for which the cell number in experiment [1] was determined as 102; in experiment [2], 115. In addition, the H1.0 immunofluorescence intensity in experiment [3] is 90.6 (inactive); in experiment [4], 126 (inactive).

With `CC12CCC3c4ccc(O)cc4CCC3C1CC(O)C2O` (configuration not stated) [Estriol], the cell number is 98.5 in experiment [1] and 97.8 in experiment [2]. Moreover, the H1.0 immunofluorescence intensity was 101 (inactive) in experiment [3] and 113 (inactive) in experiment [4].

In the case of `CN(N=O)C(=O)NC1C(O)OC(CO)C(O)C1O` (configuration not stated) [Streptozocin], the cell number in experiment [1] worked out at 101; in experiment [2], 102. Also, the H1.0 immunofluorescence intensity in experiment [3] was 96.1 (inactive); in experiment [4], 87.6 (inactive).

`CC(C)N=c1cc2n(-c3ccc(Cl)cc3)c3ccccc3nc-2cc1Nc1ccc(Cl)cc1`: the cell number in experiment [1] is 89.6; in experiment [2], 72.2. Further, the H1.0 immunofluorescence intensity is 109 (inactive) in experiment [3] and 118 (inactive) in experiment [4].

Source of the values: the supplement of paper PMC7156485.
